Assay results taken from the supplement of paper PMC8728848.
The full list was thinned out, with the strongest signals kept by preference.

Legend:
Assay in all cases: glycan array binding signal (z-score within array); higher = stronger binding
Conditions in all cases: glycan notation: IUPAC condensed, linker removed
[1] = target: Fuc(a1-2)Gal(b1-3)GalNAc(b1-3)Gal
Summary of the method: (§1)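 Glycan array binding is given as a within-array Z-score, which can be read as non-binding when negative. The arrays, 3228 of them, came from the Consortium for Functional Glycomics database and were retained only where the protein sequence was available. Z-scores were averaged across arrays of the same protein sequence at different concentrations or buffers and across linkers.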

[2] = target: Fuc(a1-2)Gal(b1-3)GlcNAc6S
Summary of the method: as §1

[3] = target: Fuc(a1-2)Gal3S(b1-4)GlcNAc
Summary of the method: as §1

[4] = target: Fuc(a1-2)[Gal(a1-3)]Gal(b1-3)GalNAc(b1-3)Gal(a1-4)Gal(b1-4)Glc
Summary of the method: as §1

[5] = target: Fuc(a1-2)[Gal(a1-3)]Gal(b1-3)GlcNAc(b1-6)GalNAc
Summary of the method: as §1

[6] = target: Fuc(a1-2)[Gal(a1-3)]Gal(b1-4)GlcNAc(b1-2)Man(a1-3)[Fuc(a1-2)[Gal(a1-3)]Gal(b1-4)GlcNAc(b1-2)Man(a1-6)]Man(b1-4)GlcNAc(b1-4)GlcNAc
Summary of the method: as §1

[7] = target: Fuc(a1-2)[Gal(a1-3)]Gal(b1-4)GlcNAc(b1-3)GalNAc
Summary of the method: as §1

[8] = target: Fuc(a1-2)[Gal(a1-3)]Gal(b1-4)GlcNAc(b1-3)[Fuc(a1-2)[Gal(a1-3)]Gal(b1-4)GlcNAc(b1-6)]GalNAc
Summary of the method: as §1

[9] = target: Fuc(a1-2)[Gal(a1-3)]Gal(b1-4)GlcNAc(b1-6)GalNAc
Summary of the method: as §1

[10] = target: Fuc(a1-2)[Gal(a1-3)]Gal(b1-4)[Fuc(a1-3)]Glc
Summary of the method: as §1

[11] = target: Fuc(a1-3)[Gal(b1-4)]GlcNAc
Summary of the method: as §1

[12] = target: Fuc(a1-3)[Gal(b1-4)]GlcNAc(b1-2)Man
Summary of the method: as §1

[13] = target: Fuc(a1-3)[Gal(b1-4)]GlcNAc(b1-6)[Gal(b1-3)GlcNAc(b1-3)]Gal(b1-4)Glc
Summary of the method: as §1

[14] = target: Fuc(a1-4)GlcNAc
Summary of the method: as §1

[15] = target: Gal(b1-3)GalNAc(b1-3)Gal(a1-4)Gal(b1-4)Glc
Summary of the method: as §1

[16] = target: Gal(b1-3)GlcNAc(b1-3)GalNAc
Summary of the method: as §1

[17] = target: Gal(b1-3)[GlcNAc(b1-6)]GalNAc
Summary of the method: as §1

[18] = target: Gal(b1-3)[Neu5Ac(b2-6)]GalNAc
Summary of the method: as §1

[19] = target: Gal(b1-4)GlcNAc(b1-3)Gal(b1-4)GlcNAc(b1-2)[Gal(b1-4)GlcNAc(b1-3)Gal(b1-4)GlcNAc(b1-6)]Man(a1-6)[Gal(b1-4)GlcNAc(b1-3)Gal(b1-4)GlcNAc(b1-2)Man(a1-3)]Man(b1-4)GlcNAc(b1-4)GlcNAc
Summary of the method: as §1

[20] = target: Gal(b1-4)GlcNAc(b1-3)GalNAc
Summary of the method: as §1

[21] = target: Gal(b1-4)GlcNAc(b1-3)[Gal(b1-4)GlcNAc(b1-6)]Gal(b1-4)GlcNAc
Summary of the method: as §1

[22] = target: Gal(b1-4)GlcNAc(b1-3)[GlcNAc(b1-6)]Gal(b1-4)GlcNAc
Summary of the method: as §1

[23] = target: Gal(b1-4)GlcNAc(b1-6)[Gal(b1-4)GlcNAc(b1-3)]GalNAc
Summary of the method: as §1

[24] = target: Gal(b1-6)Gal
Summary of the method: as §1

[25] = target: Gal3S(b1-4)[Fuc(a1-3)]GlcNAc6S
Summary of the method: as §1

[26] = target: Gal3S4S(b1-4)GlcNAc
Summary of the method: as §1

[27] = target: Gal3S6S(b1-4)GlcNAc6S
Summary of the method: as §1

[28] = target: Gal6S(b1-4)Glc6S
Summary of the method: as §1

[29] = target: GlcA(b1-3)GlcNAc
Summary of the method: as §1

[30] = target: GlcNAc(a1-3)Gal(b1-4)GlcNAc
Summary of the method: as §1

[31] = target: GlcNAc(a1-4)Gal(b1-4)GalNAc
Summary of the method: as §1

[32] = target: GlcNAc(b1-2)[GlcNAc(b1-4)]Man(a1-3)[GlcNAc(b1-4)][GlcNAc(b1-2)[GlcNAc(b1-6)]Man(a1-6)]Man(b1-4)GlcNAc(b1-4)[Fuc(a1-6)]GlcNAc
Summary of the method: as §1

[33] = target: GlcNAc(b1-3)Gal(b1-4)GlcNAc
Summary of the method: as §1

[34] = target: GlcNAc(b1-3)Gal(b1-4)GlcNAc(b1-3)Gal(b1-4)GlcNAc(b1-3)Gal(b1-4)GlcNAc(b1-3)Gal(b1-4)GlcNAc(b1-2)[GlcNAc(b1-3)Gal(b1-4)GlcNAc(b1-3)Gal(b1-4)GlcNAc(b1-3)Gal(b1-4)GlcNAc(b1-3)Gal(b1-4)GlcNAc(b1-6)]Man(a1-6)[GlcNAc(b1-3)Gal(b1-4)GlcNAc(b1-3)Gal(b1-4)GlcNAc(b1-3)Gal(b1-4)GlcNAc(b1-3)Gal(b1-4)GlcNAc(b1-2)Man(a1-3)]Man(b1-4)GlcNAc(b1-4)[Fuc(a1-6)]GlcNAc
Summary of the method: as §1

[35] = target: GlcNAc(b1-3)Man
Summary of the method: as §1

[36] = target: GlcNAc(b1-4)GlcNAc
Summary of the method: as §1

[37] = target: GlcNAc(b1-6)GalNAc
Summary of the method: as §1

[38] = target: Man(a1-2)Man(a1-2)Man(a1-3)Man
Summary of the method: as §1

[39] = target: Neu5Ac(a2-3)Gal(b1-3)GalNAc(b1-4)[Neu5Ac(a2-3)]Gal(b1-4)Glc
Summary of the method: as §1

[40] = target: Neu5Ac(a2-3)Gal(b1-4)Glc
Summary of the method: as §1

[41] = target: Neu5Ac(a2-3)Gal(b1-4)GlcNAc(b1-3)Gal(b1-4)GlcNAc(b1-3)[Neu5Ac(a2-3)Gal(b1-4)GlcNAc(b1-3)Gal(b1-4)GlcNAc(b1-6)]GalNAc
Summary of the method: as §1

[42] = target: Neu5Ac(a2-3)[Neu5Ac(a2-6)]GalNAc
Summary of the method: as §1

[43] = target: Neu5Ac(a2-6)Gal
Summary of the method: as §1

[44] = target: Neu5Ac(a2-6)Gal(b1-4)GlcNAc(b1-2)Man(a1-3)[Neu5Ac(a2-6)Gal(b1-4)GlcNAc(b1-2)Man(a1-6)]Man(b1-4)GlcNAc(b1-4)GlcNAc
Summary of the method: as §1

[45] = target: Neu5Ac(a2-6)Gal(b1-4)GlcNAc(b1-3)Gal(b1-4)GlcNAc(b1-3)[Neu5Ac(a2-6)Gal(b1-4)GlcNAc(b1-3)Gal(b1-4)GlcNAc(b1-6)]GalNAc
Summary of the method: as §1

[46] = target: Neu5Ac(a2-6)Gal(b1-4)GlcNAc(b1-6)[Gal(b1-3)GlcNAc(b1-3)]Gal(b1-4)Glc
Summary of the method: as §1

[47] = target: Neu5Ac(a2-6)Gal(b1-4)GlcNAc6S
Summary of the method: as §1

[48] = target: Neu5Ac(a2-8)Neu5Ac
Summary of the method: as §1

[49] = target: Neu5Ac(a2-8)Neu5Ac(a2-3)Gal(b1-3)GalNAc(b1-4)[Neu5Ac(a2-3)]Gal(b1-4)Glc
Summary of the method: as §1

[50] = target: Neu5Gc(a2-3)Gal(b1-4)Glc
Summary of the method: as §1

[51] = target: Neu5Gc(a2-3)Gal(b1-4)GlcNAc
Summary of the method: as §1

[52] = target: Neu5Gc(a2-6)Gal(b1-4)GlcNAc
Summary of the method: as §1

B1: PNGase F (Flavobacterium meningosepticum) (protein)
chain: GIPAPADNTVNIKTFDKVKNAFGDGLSQSAEGTFTFPADVTAVKTIKMFIKNECPNKTCDEWDRYANVYVKNKTTGEWYEIGRFITPYWVGTEKLPRGLEIDVTDFKSLLSGNTELKIYTETWLAKGREYSVDFDIVYGTPDYKYSAVVPVVQYNKSSIDGVPYGKAHTLALKKNIQLPTNTEKAYLRTTISGWGHAKPYDAGSRGCAEWCFRTHTIAINNSNTFQHQLGALGCSANPINNQSPGNWTPDRAGWCPGMAVPTRIDVLNNSLIGSTFSYEYKFQNWTNNGTNGDAFYAISSFVIAKSNTPISAPVVTNLDPHHHHHH
[1]
  glycan array binding signal (z-score): 1.61
[2]
  glycan array binding signal (z-score): -0.123
[3]
  glycan array binding signal (z-score): -0.157
[4]
  glycan array binding signal (z-score): 0.033
[5]
  glycan array binding signal (z-score): -0.032
[6]
  glycan array binding signal (z-score): -0.273
[7]
  glycan array binding signal (z-score): -0.226
[8]
  glycan array binding signal (z-score): 1.46
[9]
  glycan array binding signal (z-score): 0.476
[10]
  glycan array binding signal (z-score): -0.16
[11]
  glycan array binding signal (z-score): 0.02
[12]
  glycan array binding signal (z-score): 0.163
[13]
  glycan array binding signal (z-score): -0.308
[14]
  glycan array binding signal (z-score): 2.72
[15]
  glycan array binding signal (z-score): 0.036
[16]
  glycan array binding signal (z-score): -0.268
[17]
  glycan array binding signal (z-score): -0.166
[18]
  glycan array binding signal (z-score): -0.337
[19]
  glycan array binding signal (z-score): 1.63
[20]
  glycan array binding signal (z-score): -0.281
[21]
  glycan array binding signal (z-score): -0.219
[22]
  glycan array binding signal (z-score): 1.78
[23]
  glycan array binding signal (z-score): -0.289
[24]
  glycan array binding signal (z-score): 0.208
[25]
  glycan array binding signal (z-score): 0.165
[26]
  glycan array binding signal (z-score): -0.092
[27]
  glycan array binding signal (z-score): -0.035
[28]
  glycan array binding signal (z-score): -0.41
[29]
  glycan array binding signal (z-score): -0.118
[30]
  glycan array binding signal (z-score): -0.344
[31]
  glycan array binding signal (z-score): 1.26
[32]
  glycan array binding signal (z-score): -0.395
[33]
  glycan array binding signal (z-score): -0.264
[34]
  glycan array binding signal (z-score): -0.3
[35]
  glycan array binding signal (z-score): 3.03
[36]
  glycan array binding signal (z-score): 10.4
[37]
  glycan array binding signal (z-score): -0.018
[38]
  glycan array binding signal (z-score): 1.49
[39]
  glycan array binding signal (z-score): -0.289
[40]
  glycan array binding signal (z-score): 2.16
[41]
  glycan array binding signal (z-score): -0.043
[42]
  glycan array binding signal (z-score): 0.36
[43]
  glycan array binding signal (z-score): -0.129
[44]
  glycan array binding signal (z-score): -0.391
[45]
  glycan array binding signal (z-score): -0.278
[46]
  glycan array binding signal (z-score): -0.207
[47]
  glycan array binding signal (z-score): -0.286
[48]
  glycan array binding signal (z-score): -0.021
[49]
  glycan array binding signal (z-score): -0.328
[50]
  glycan array binding signal (z-score): 0.187
[51]
  glycan array binding signal (z-score): 2.36
[52]
  glycan array binding signal (z-score): -0.046
